Assay results published in PubChem BioAssay AID1467 (National Center for Advancing Translational Sciences (NCATS), 2008).
Among all 230,000 compounds or so, fewer than 10 were called active. The call rests on the fitted dose curve; in most records, active means well fitted curve in the direction sought with a large enough effect; inconclusive means small, poorly fitted or top-dose-only effect, or effect the other way, or another doubt; inactive means no such curve, though single readings can be large or run the other way. The list is a sample of the results.

The compounds below were run against Alpha-galactosidase A (Homo sapiens) (UniProt P06280) (assay: qHTS Assay for Inhibitors of Human alpha-Galactosidase at pH 4.5.). Details: purified enzyme, 4-MU-alpha-Gal fluorescence; series mostly up to 105 µM; activity change, negative = inhibition: at the top concentration.
Description: NIH Chemical Genomics Center [NCGC]
NIH Molecular Libraries Probe Production centers Network [MLPCN]
Assay Submitter (PI): Wei Zheng
Alpha-galactosidase is a homodimeric glycoprotein that hydrolyzes the terminal alpha-galactosyl moieties from glycolipids and glycoproteins. Deficiency of this enzyme results in Fabry Disease with progressive accumulation of globotriaosylceramide and other glycosphingolipids in vascular endothelial cells that causes renal failure, myocardial infarction and stroke, and premature death in patients. It has been reported that the improper folding and trafficking of alpha-galactosidase resulting from the genetic mutations may account for a significant numbers of Fabry patients. […] We optimized this alpha-galactosidase assay in 1536-well plate format for identifying the novel small molecule inhibitors with the structures other than the sugar analogs in order to develop the new pharmacological chaperones. Although this assay has the same protocol as PubChem AID 992, this is a separate project and, therefore, is published as a separate assay
NCGC Assay Protocol Summary:
This is a fluorogenic enzyme assay with 4-Methylumbelliferyl alpha-D-galactopyranoside as the substrate and human […] as the enzyme preparation. Upon the hydrolysis of this fluorogenic substrate, the resulting product, […]. 4-Methyllumbelliferone, can be excited at 365 nm and emits at 440 nm. This fluorescence which can be detected by a standard fluorescence plate reader. Data were normalized to the controls for basal activity (without enzyme) and 100% activity (with enzyme). In the AC50 values were determined from concentration-response data modeled with the standard Hill equation.
Assay buffer: 50 mM citric acid (titrated with potassium phosphate to pH 4.5), 0.005% Tween-20, pH 4.5. (pH 4.5 is an optimal condition for this enzyme assay)
1536-well assay protocol for the human alpha-galactosidase:
(1) Add 2 ul/well of enzyme (12 nM final)
(2) Add 23 nL compounds in DMSO solution. The final titration was 0.7 nM to 77 uM.
(3) Add 1 ul of substrate (400 uM final)
(4) Incubate at room temperature for 20 min.
(5) Add 2 ul stop solution (1M NaOH and 1M Glycine mixture, pH 10)
(6) Detect the assay plate in a ViewLux plate reader (PerkinElmer) with Ex=365 nm and Em=440nm.
Keywords: MLSMR, MLPCN, NIH Roadmap, qHTS, NCGC, : Alpha-galactosidase, Fabry Disease, pharmacological chaperone, chaperone therapy
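Further: 0% = full activity with enzyme and -100% = basal without enzyme.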

Alpha-galactosidase A (Homo sapiens), sequence (P06280 whole entry, looked up): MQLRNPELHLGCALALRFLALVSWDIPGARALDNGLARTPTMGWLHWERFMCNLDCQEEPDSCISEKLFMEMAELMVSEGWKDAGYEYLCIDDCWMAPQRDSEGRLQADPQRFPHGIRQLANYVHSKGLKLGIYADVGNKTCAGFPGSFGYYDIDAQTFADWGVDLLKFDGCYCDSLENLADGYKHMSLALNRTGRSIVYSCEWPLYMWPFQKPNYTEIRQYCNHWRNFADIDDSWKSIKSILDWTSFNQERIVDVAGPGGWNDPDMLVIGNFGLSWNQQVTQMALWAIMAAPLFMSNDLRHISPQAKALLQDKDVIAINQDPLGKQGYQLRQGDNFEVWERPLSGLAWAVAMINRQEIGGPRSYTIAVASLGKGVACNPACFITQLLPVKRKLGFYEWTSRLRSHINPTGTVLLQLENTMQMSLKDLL

Activity change, negative = inhibition, inactive:
C=CC(C1=CC(=O)C=CC1=O)c1ccc(O)cc1 (configuration not stated) -1.94%
Cc1nc(NC(=O)C2CCCCC2)sc1C -1.19%
c1ccc(CN=C2Nc3ccccc3CS2)nc1 -4.37%
O=C(CSc1nnc(-c2ccncc2)n1-c1ccc(Cl)cc1)Nc1ccc(C(=O)O)cc1 1.75%
C[C@H]1Cc2c(-c3ccccc3)nc3c(c2CO1)CN(C(=O)C1CC1)CC3 3.68%
O=c1c2c(nc3cc(-c4cccc(Cl)c4)[nH]n13)CCCC2 -11.9%
CC(C)C1=CC2=CC[C@H]3[C@](C)(C(=O)O)CCC[C@]3(C)C2CC1 (some centres not stated) -16.7%
COc1ccc(CCNC2=CC(=O)CC(C)(C)C2)cc1 -1.74%
O=C(CC(=O)N/N=C\c1cccc(Cl)c1Cl)NCc1ccccc1 -2.61%
COc1cc(NC(=O)c2cncc(-c3ccc(C#N)cc3)c2)cc(C(=O)Nc2cccc(C(F)(F)F)c2)c1 -3.74%
COc1cccc(-c2cc(=O)c3cc(NC(=O)c4ccc(C)cc4)ccc3[nH]2)c1 2.12%
Cc1nc(-c2ccc(Cl)cc2)sc1C1(C)CC(c2ccccc2F)=NO1 (configuration not stated) -4.79%
COc1ccc(/C=C2\NC(=O)[C@@H]3Cc4ccccc4CN3C2=O)cc1 -9.91%
CC(C)Cc1nc(Nc2ccc(S(=O)(=O)N3CCCC3)cc2)c2nnn(Cc3ccccc3)c2n1 2.63%
NC(=O)COc1ccc(C23CC4CC(CC(C4)C2)C3)cc1 0.403%
COc1ccc(OC)c(S(=O)(=O)Nc2cccc(-c3ccc4nncn4n3)c2)c1 -22.2%
COC(=O)C1=C(C(=O)OC)C(c2cc([N+](=O)[O-])ccc2O)c2sc(=O)[nH]c2S1 (configuration not stated) -3.48%
CCCCNS(=O)(=O)c1ccc2nc(SCC(=O)Nc3cc(C)cc(C)c3)[nH]c2c1 -4.8%
CCOC(=O)C1=C(C)c2ccccc2OC1C(=O)OCC (configuration not stated) -3.65%
O=C(COc1cc(Cl)c(Cl)cc1Cl)NC(=O)NC1CCCC1 -0.202%
COc1ccc(-c2c(C)cc3oc(=O)cc(-c4ccccc4)c3c2C)cc1C=O -16.8%
CCCCCCCCCCCCN1C(=O)CSC1c1cccnc1 (configuration not stated) -8.5%
C=C(C(C)=O)C(O)c1ccc([N+](=O)[O-])cc1 (configuration not stated) -0.319%
C=CCOC(=O)NC(c1ccc(F)c(F)c1)C(C(=O)COC)C(=O)OC (configuration not stated)
COc1ccc(-c2nc3c(c4c2C[C@H](c2ccccc2)OC4)CN(C(=O)c2cccnc2)CC3)c(C)c1 -5.59%
COC(=O)C1(C(C)=O)CC2=CC[C@H]3C(=O)N(c4ccccc4)C(=O)[C@H]3[C@@H]2Cc2ccccc2[C@@H]1C[N+](=O)[O-] (some centres not stated)
Cc1cccc(-c2nc3ccccc3c(=O)n2NC(=O)Cc2ccc(Cl)cc2)c1 4.61%
O=C(NCc1ccco1)O[C@@H]1C(=O)c2cc(Br)ccc2O[C@H]1c1ccc2c(c1)OCO2 -4.29%
O=C(O)CC(Cc1ccccc1)C(=O)Nc1ccc([N+](=O)[O-])cc1 (configuration not stated) -7.27%
OC[C@H]1O[C@@H](n2cnc3c(N[C@H]4CC5CCC4C5)ncnc32)[C@H](O)[C@@H]1O (some centres not stated) -5.15%
COc1cccc([C@@H]2Oc3ccc(Br)cc3C(=O)[C@H]2OC(=O)NCCc2ccc(OC)c(OC)c2)c1 -5.8%
CCOC(=O)C1C/C(=C\C(C)=O)c2cccc(C(F)(F)F)c2O1 (configuration not stated) -13.6%
C/C(Nc1ccc2oc(=O)ccc2c1)=C1/C(=O)CC2[C@@H]1C2(C)C (some centres not stated) -2.21%
O=C(NNC(=S)NC1CC2CCC1C2)c1ccc(Cl)cc1 (configuration not stated) -13.7%
COc1cc(NC(=O)c2ccc3c(c2)OCO3)ccc1NC(=O)c1cccs1 6.42%
CC(=O)Nc1ccc(NC(=O)CSc2ncnc3c2cnn3Cc2ccccc2)cc1 -11.5%
C=C1c2cccc(OC)c2O[C@H](C(=O)OCC)[C@@H]1CCCCCC -12.3%
C=CCn1c2ccccc2c2nnc(SCc3[nH]c(=O)[nH]c3C(=O)CCCCC(=O)OCC)nc21 6.4%
O=C(COC(=O)CNC(=O)c1ccccc1F)NCC(F)(F)F 2.03%
COC(=O)C1=C(C(=O)OC)[C@@H]2N(C)c3ccccc3[C@@]23C[C@@H](C(=O)OC)N(S(=O)(=O)c2ccc(Br)cc2)C3=N1 -2.66%
O=C(NCCCN1CCOCC1)c1cc2c(s1)CCC2 -4.48%
CCOc1ccc(C2NC(=S)NC3=C2CCc2ccccc23)cc1 (configuration not stated) -7.19%
COc1cc(OC)c2c(-c3cccc(-c4cccc(N)c4)c3)cc(=O)oc2c1 -6.01%
Cc1ccc(NC(=O)O[C@@H]2C(=O)c3cc(Br)ccc3O[C@H]2c2ccc3c(c2)OCO3)cc1Br -0.736%
CC1=C(C)CC(C(=O)NNC(=O)c2ccccc2O)C(C(=O)O)C1 (configuration not stated) 8.41%
O=S(=O)(Cc1noc(-c2ccc(OC(F)(F)F)cc2)n1)c1ccc(F)cc1 -3.61%
COc1cc(CNCCN(C)C)ccc1OCc1c(F)cccc1Cl 7.26%
Clc1ccc(-c2csc(-c3ccncc3)n2)cc1 0.359%
CCOc1cc(N2CCOCC2)c(OCC)cc1NC(=O)c1ccc(C)s1 3.82%
NC1CCN(O)C1=O (configuration not stated) -1.41%
COc1ccc(S(=O)(=O)N(C)C)cc1NC(=O)CSc1ncccn1 -1.38%
O=C(COc1ccccc1)N1CCN=C1SCc1cccc(F)c1 -1.66%
CC(=O)/C(C)=N/O 6.05%
CCO[C@H]1OC(C(=O)N2CCN(Cc3ccccc3)CC2)=C[C@@H](c2cn(C(C)=O)c3ccccc23)[C@@H]1CCCO -8.17%
C=C/C1=C/Cc2ccccc2[C@H](C[N+](=O)[O-])C(C(=O)OC)(C(=O)OC)C1 -2.03%
NNC(=O)c1oc2nc(-c3ccccc3)cc(-c3ccco3)c2c1N -5.28%
S=C(NCCCc1cnc[nH]1)NCCCN(Cc1ccc(Cl)c(Cl)c1)c1ccc(Br)cn1 -6.2%
Cc1cccc([C@H]2[C@@H]3C=CC[C@@H](C)[C@@H]3C(=O)N2Cc2ccccc2)c1 -2.93%
CCN(CCn1cccn1)C(=O)CC1C(=O)NCCN1Cc1cccc(OC)c1OC (configuration not stated) -3.26%
O=[N+]([O-])c1ccc(N2CCNCC2)cc1NCc1cccnc1 -23.8%
S=C(NNC(=S)NC1CC2C=CC1C2)NC1CC2C=CC1C2 (configuration not stated) -8.67%
COC(=O)N1C(/C=C/C=C/c2ccc(OC)cc2)=Cc2ccccc2C1CC(C)=O (configuration not stated) -1.09%
COc1ccc(C(=O)COC(=O)c2nn(C)c(=O)c3ccccc23)c(OC)c1 -26.1%
COc1cccc(NC(=S)NCc2ccco2)c1 -7.84%
Cn1c(SCC(=O)NC2CCCCC2)nnc1-c1ccc(N)cc1 -1.25%
COC(=O)C1=C(C(=O)OC)[C@@H]2N(C)c3ccccc3[C@@]23C[C@@H](C(=O)OC)N(S(=O)(=O)c2cccs2)C3=N1 -0.375%
CN1CCC(=NNC(=O)CN(c2cccc(Cl)c2)S(C)(=O)=O)CC1 -0.661%
NC(=O)CC(NC(=O)Cc1cccc2ccccc12)c1ccc(NCc2cc(F)ccc2F)c([N+](=O)[O-])c1 (configuration not stated) 10.4%
N#Cc1cccc(CS(=O)(=O)c2nnnn2-c2cc(C(F)(F)F)cc(C(F)(F)F)c2)c1 -8.23%
Cc1cc(C(=O)COC(=O)CNC(=O)c2ccc(F)cc2)c(C)n1Cc1ccco1 1.82%
OCCC1CN(Cc2ccc3nsnc3c2)CCN1C1CCCCC1 (configuration not stated) -12.3%
Cc1cc(C)cc(N(CC(=O)NCCSCc2ccco2)S(C)(=O)=O)c1 0.74%
CC1CCN(c2c(NCc3ccc(C(=O)NCc4ccccc4)cc3)c(=O)c2=O)CC1 -4%
CNC(=O)c1ccc(NC(=O)c2cccc(C(F)(F)F)c2)cc1 -1.3%
Nc1ccc(OCC(O)C[n+]2ccc(CCS(=O)(=O)[O-])cc2)cc1 (configuration not stated) 5.66%
Cc1cccc2c1N(CCOc1ccccc1)C(=O)C2=O -14.8%
CN1C(=O)/C(=C\c2ccc(-c3ccccc3)o2)SC1=S 4.38%
C/C(=N\NC(=O)c1cccc(N2CCCC2=O)c1)c1ccc(N)cc1 0.376%
CC(C)(C)Nc1c(-c2cccs2)nc2ccccn12 5.51%
Cc1csc(-c2coc3cc(O[C@@H]4O[C@H](CO)[C@@H](O)[C@@H](O)[C@H]4O)ccc3c2=O)n1 -1.54%
c1ccc2c(c1)CSc1sccc1C2=C1CCNCC1 7.6%
CC(=O)CC(c1ccccc1)C1C(=O)Oc2ccccc2C1=O (configuration not stated) -1.34%
COC(=O)C1=C(C(=O)OC)[C@@H]2N(Cc3ccccc3)c3ccccc3[C@@]23C[C@@H](C(=O)OC)N(S(=O)(=O)c2ccc(C(F)(F)F)cc2)C3=N1 -8.58%
O=C(NCCN1CCOCC1)c1ccc2c(c1)N(Cc1ccc(Cl)cc1)CCS2 19.9%
C/C=C(\C)C(=O)OC1C(OC(=O)C2(C)OC2C)c2cc3ccc(=O)oc3cc2OC1(C)C (configuration not stated) -3.44%
CNC(=S)N1CCC(NC(=O)C(Cc2ccc(F)cc2)NC(C)=O)CC1 (configuration not stated) 2.08%
Cc1oc2cc([N+](=O)[O-])c(O)c([N+](=O)[O-])c2c1C(=O)c1ccc(Br)cc1 0.458%
CCc1ccc(NC(=O)C(=O)N/N=C(\C)CC(=O)NCCOC)cc1 3.4% [at 21.1 µM]
CCOc1ccc(NC(=O)c2ccc(CSc3nnnn3C)cc2)cc1 5.27%
COC(=O)C1=C(C(=O)OC)[C@@H]2Nc3ccccc3[C@@]23C[C@@H](C(=O)OC)N(S(=O)(=O)c2ccc([N+](=O)[O-])cc2)C3=N1 -1.19%
COc1ccc(Nc2ncnc3ccc(OC)cc23)cc1 -4.49%
C[N+]1(CC(O)COc2ccccc2)CCN(C(=O)c2ccc([N+](=O)[O-])cc2)CC1 (configuration not stated) -12.9%
C/C=C(\C)C(=O)O[C@H]1CC(C)=C2C(=O)C=C(C)C2[C@@H]2OC(=O)[C@@](C)(OC(=O)C=C(C)C)C21 (some centres not stated) 0.518%
Cc1nc(SCc2ccc(F)cc2)c([N+](=O)[O-])[nH]1 -11%
C=CCN1C(=O)C(Cc2ccc(OCC)cc2)SC1=Nc1ccc(C(=O)O)cc1 (configuration not stated) -0.326%
Cc1ccc(C)c(-n2nnnc2SCC(=O)c2c(N)n(C)c(=O)n(C)c2=O)c1 7.01%
COc1ccc2c(c1)O[C@@H](c1ccc3c(c1)OCO3)[C@H](OC(=O)NCc1ccco1)C2=O -8.2%
